ELG1 DNA repair – qHTS screen for small molecules that inhibit ELG1-dependent DNA repair in human embryonic kidney (HEK293T) cells expressing luciferase-tagged ELG1; 2.3% of 330,000 active; Potency, µM (highest dose often 46.1 µM), actives largely listed as inhibitors; HEK293T ELG1-luciferase reporter, luminescence, 16 h; DNA damage induced by 5-fluorouridine; note: nearly all actives have a fitted effect of over 55% in size
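HEK293T cells expressing luciferase-tagged ELG1 (2,000/well) received 5-Fluorouridine plus compound or DMSO for 16 hr at 37 °C. Luciferase was read by ONE-Glo luminescence after 30 min at room temperature.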
BRCA1 expr act – qHTS Assay to Identify Small Molecule Activators of BRCA1 Expression; Potency, µM (series often up to 46.1 µM), usual class: activators; 1.1% of 380,000 active; MCF7-BRCA1-FFLuc reporter, luminescence, 48 h; response scale: scaled: vehicle 0%, 10 µM genistein 100%; note: nearly all actives have a fitted effect of over 80% in size
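Cells: MCF7-BRCA1-FFLuc, 2000/well. Exposure: 48 h, 37 °C, 5% CO2. Read: luminescence, 15 min post-substrate. Controls: genistein 10 microM (maximal activation), DMSO (neutral).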
IL2 activator – qHTS of IL-2 Activators. IL-2 activation reporter assay, cell-based qHTS; stimulated with anti-CD3/CD4/CD28 beads; in transgenic mouse T cells. activation, % (series mostly up to about 46 µM). 0.065% of 360,000 active; in the data active = activation above about 50%; inconclusive = mostly about 30% to 49%
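Quantitative HTS in unstimulated transgenic mouse T cells, with memory T cells as non-tolerant control and PMA/ionomycin as tolerance-bypass control. Compound pretreatment lasted 60 minutes before 18 h bead stimulation; EGFP/DsRed fluorescence read.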
Nrf2 ARE act – qHTS of Nrf2 Activators; AREc32 ARE-luciferase reporter (MCF7-derived line), luminescence, 24 h; Potency, µM (highest dose often 46.1 µM), most hits filed as activators; 0.31% of 410,000 active; AID 624171, 2012; note: nearly all actives have a fitted effect of over 65% in size
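Luminescent ARE reporter assay in AREc32_Fluc cells: overnight plating at 37 deg C, 24 hr compound incubation, Steady-Glo added, 30 min RT before reading.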
ELG1 FLuc counter – qHTS screen for small molecules that inhibit ELG1-dependent DNA repair: Hit Confirmation in Cell-Based Luciferin Assay. shares compounds with ELG1 DNA repair. cell-free firefly luciferase luminescence counter-screen, ViewLux. Potency, µM (titrated, usually from 46.1 µM), most hits filed as inhibitors. 3% of 350 active. AID 624247, 2012
ELG1 Luc conf – HTS assay for small molecules that inhibit ELG1-dependent DNA repair in human embryonic kidney (HEK293T) cells expressing luciferase-tagged ELG1: Hit Confirmation; shares compounds with ELG1 DNA repair; HEK293T ELG1-luciferase levels, luminescence; cells co-treated with 5-fluorouridine; Potency, µM (doses to about 46.1 µM), usual class: inhibitors; 68% of 670 active; note: nearly all actives have a fitted effect of over 55% in size
ELG1 MMS Luc – inhibits ELG1-dependent repair under MMS stimulation in HEK293T cells; shares compounds with ELG1 DNA repair; HEK293T luciferase-tagged ELG1 level, MMS stimulated; Potency, µM (doses to about 46.1 µM), hits mostly inhibitors; 53% of 670 active; AID 624249; note: nearly all actives have a fitted effect of over 60% in size
ELG1 5-FU – qHTS screen for small molecules that inhibit ELG1-dependent DNA repair: Hit Confirmation with 5FU Viability; Potency, µM (doses to about 46.1 µM), usual class: cytotoxic; shares compounds with ELG1 DNA repair; cell viability with 5-FU, ELG1-dependent repair; 670 tested, under 10 active;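 note: ELG1-luc HEK293T cells cotreated with 5-fluorouridine at 10 µM final; viability measured 16 h after compound addition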
ELG1 MMS cell – qHTS screen for small molecules that inhibit ELG1-dependent DNA repair: Hit Confirmation with MMS Viability | shares compounds with ELG1 DNA repair | Cell viability with MMS, ELG1-dependent DNA repair | Potency, µM (doses to about 46.1 µM), usual class: cytotoxic | 33% of 670 active | AID 624251, 2012;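 note: ELG1-luc HEK293T cells co-treated with 10 µM MMS; viability read 16 h after compound addition; nearly all actives have a fitted effect of over 60% in size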
ELG1 unstim viab – qHTS screen for small molecules that inhibit ELG1-dependent DNA repair: Hit Confirmation with Unstimulated Viability Assay | shares compounds with ELG1 DNA repair | cell viability counter-screen, unstimulated, luminescence | Potency, µM (highest dose often 45.9 µM), hits mostly cytotoxic | 8% of 900 active;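 note: compound exposure lasted 16 hours before reading; nearly all actives have a fitted effect of over 55% in size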
FLuc enzyme – qHTS screen for small molecules that inhibit ELG1-dependent DNA repair: Hit Confirmation in Biochemical Luciferin Assay; 10% of 350 active; purified firefly luciferase, luminescence counter-screen; shares compounds with ELG1 DNA repair; Potency, µM (titrated, usually from 57.5 µM), most hits filed as inhibitors
Hits are given with their value; – = inactive; ? = inconclusive; · = not tested or not shown; [ ] = another dose, or the depositor's remark. Shown are actives, neighbours in structure and some others; about 3.1% of the full set was active somewhere. Unless noted, calls come from the whole dose curve; as a rule, active = well fitted curve in the direction sought with a large enough effect; inconclusive = small, poorly fitted or top-dose-only effect, or another doubt; inactive = no such curve, though single readings can be large; an effect the other way counts as inactive or inconclusive.

SMILES | ELG1 DNA repair | BRCA1 expr act | IL2 activator | Nrf2 ARE act | ELG1 FLuc counter | ELG1 Luc conf | ELG1 MMS Luc | ELG1 5-FU | ELG1 MMS cell | ELG1 unstim viab | FLuc enzyme
COC1C(O)C(C)OC(OC2CCC3(C)C(CCC4C3C(O)CC3(C)C(C5=CC(=O)OC5)CCC43O)C2)C1O (stereo not given) | · | – | – | – | · | · | · | · | · | · | ·
O=C1CC(c2ccc(F)cc2)c2c(c3ccccc3oc2=O)O1 (stereo not given) | · | · | · | – | · | · | · | · | · | · | ·
COc1cc2c(cc1OC)C1C(=O)c3c(cc4c(c3O)C=CC(C)(C)O4)OC1CO2 (stereo not given) | · | · | · | · | – | ? | 0.71µM | – | 0.79µM | ? | ?
COc1cc(C2c3cc4c(c(O)c3CC3COC(=O)C32)OCO4)cc(OC)c1OC (stereo not given) | · | ? | – | – | · | · | · | · | · | · | ·
O=C(Nc1ccncc1)c1cccn(Cc2ccccc2)c1=O | 3.3µM | – | – | –[9.22 µM] | · | – | 2.2µM | – | 2.5µM | ? | ·
O=C(Nc1ccccc1)c1cccn(Cc2ccccc2)c1=O | – | – | – | – | · | · | · | · | · | · | ·
C[C@@H]1C[C@@H]2[C@H]([C@H]3C=C(COC(=O)c4ccccc4)[C@@H](O)[C@]4(O)[C@@H](O)C(OC(=O)c5ccccc5)=C[C@@]14C3=O)C2(C)C | · | · | · | · | – | · | · | · | · | ? | –
Cc1cc([N+](=O)[O-])c2ccccc2[n+]1[O-] | ? | – | – | – | · | · | · | · | · | · | ·
CC(=O)OC1CC[C@]2(C)C(CCC3C2CC[C@]2(C)C(C4=CC(=O)OC4)C(OC(C)=O)CC32O)C1 (stereo not given in full) | · | · | · | · | · | 1.4µM | 0.89µM | ? | 1.3µM | 0.63µM | ·
COc1cc([C@@H]2c3cc4c(cc3[C@@H](O)C3COC(=O)C32)OCO4)cc(OC)c1O (stereo not given in full) | · | – | · | · | · | · | · | · | · | · | ·
C[C@H]1CCC[C@@H](O)CCC/C=C/c2cc(O)cc(O)c2C(=O)O1 | 2.8µM | – | – | – | · | 4µM | 4µM | – | ? | ? | ·
Oc1c(Cl)cccc1Cc1cc(Cl)cc(Cl)c1O | · | – | – | – | · | · | · | · | · | · | ·
COc1ccc(Cc2nccc3cc(OC)c(OC)cc23)cc1OC | – | – | – | – | · | · | · | · | · | · | ·
C[C@@H]1C[C@H](C)C[C@H](C)[C@@H](O)CC(=O)O[C@H]([C@H]2CCC[C@H]2C(=O)O)C/C=C/C=C(/C#N)[C@H](O)[C@@H](C)C1 | · | · | · | · | ? | 0.4µM | 0.79µM | ? | 6.3µM | ? | –
CC1OC(=O)C(C(C)C)NC(=O)C(C(C)C)OC(=O)C(C(C)C)NC(=O)C(C)OC(=O)C(C(C)C)NC(=O)C(C(C)C)OC(=O)C(C(C)C)NC(=O)C(C)OC(=O)C(C(C)C)NC(=O)C(C(C)C)OC(=O)C(C(C)C)NC1=O (stereo not given) | · | · | · | · | ? | – | 0.035µM | ? | 0.079µM | 0.035µM | –
CC(=O)OC1CCC23C(=O)OC45CCC(C6=CC(=O)OC6)C4(C)CCC2C5CCC3(O)C1 (stereo not given) | · | · | · | · | · | 1.3µM | 0.63µM | ? | 1.3µM | 0.44µM | ·
CCOC(=O)[C@]12Cc3c(cc(OC)c(OC)c3OC)[C@H]1N(C1CCCCC1)C(=O)c1ccccc12 | · | – | – | – | · | · | · | · | · | · | ·
CC12Nc3ccccc3C(=O)N1Cc1cnnn1-c1ccccc12 (stereo not given) | · | – | – | – | · | · | · | · | · | · | ·
COc1ccc(/C(=N/OC(C)=O)c2nccc3cc(OC)c(OC)cc23)cc1OC | 3.3µM | – | – | – | · | ? | – | ? | – | – | ·
Cc1ccc(OCC(=O)Nc2ccc(Cl)cc2C(=O)c2ccccc2)cc1C | · | · | · | – | · | · | · | · | · | · | ·
CCCC(=O)O[C@@H]1[C@@H](C)[C@@]2(O)[C@@H](C=C(CO)C[C@]3(O)C(=O)C(C)=C[C@@H]23)[C@@H]2C(C)(C)[C@]12OC(=O)CCC | · | · | · | · | · | · | · | · | · | ? | ·
CC1O[C@@H](OC2CC[C@@]3(C=O)C4CC[C@]5(C)C(C6=CC(=O)OC6)CC[C@@]5(O)C4CC[C@]3(O)C2)C(O)C(O)C1O (stereo not given in full) | · | · | · | · | ? | 0.32µM | 0.16µM | ? | 0.28µM | 0.14µM | –
CC1CCC[C@H](O)CCCCCc2cc(O)cc(O)c2C(=O)O1 (stereo not given in full) | ? | – | – | – | · | · | · | · | · | · | ·
CC(=O)O[C@H]1C[C@@H](O[C@@H]2[C@H](C)O[C@H](O[C@@H]3[C@H](C)O[C@H](O[C@@H]4CC[C@@]5(C)[C@@H](CC[C@]6(C)[C@]5(C)C[C@H](O)[C@]5(C)[C@@H](C7=CC(=O)OC7)CC[C@@]56O)C4)C[C@@H]3O)C[C@@H]2O)O[C@@H](C)[C@H]1O[C@H]1O[C@@H](CO)[C@@H](O)[C@@H](O)[C@@H]1O | · | · | · | · | ? | 1.1µM | 0.6µM | ? | 1.7µM | ? | –
CCCCCCCCCCCCCC(=O)O[C@@H]1[C@@H](C)[C@@]2(O)[C@H](C=C(CO)C[C@]3(O)C(=O)C(C)=C[C@@H]23)[C@@H]2C(C)(C)C12OC(C)=O (stereo not given in full) | · | · | · | · | – | · | · | · | · | ? | ?
CCCCN1C(=O)NC(=O)C2(Cc3c(nc4c(C)cccn4c3=O)N3CCc4ccccc4C32)C1=O (stereo not given) | 21µM | – | – | – | · | · | · | · | · | · | ·
